Assay outcomes (PubChem BioAssay)
Most compounds without a hit are left out; they make up all but 0.85% or so of the library.
GLS inh – qHTS for Inhibitors of Glutaminase (GLS); Glutaminase kidney isoform, mitochondrial (Homo sapiens), O94925; GLS enzymatic activity, qHTS titration; Potency, µM (titrated, usually from 45.5 µM), hits mostly inhibitors; hit rate 0.21% among 410,000
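Two-point fluorescence kinetic (t0, 30 min RT) for hKGA; glutamate detected via glutamate oxidase–HRP–Amplex Red. Substrate: 1 mM L-glutamine solution; buffer 45 mM KH2PO4, pH 8.2.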
CCT modulator – High-Throughput Screening for Modulators of Cytosolic Chaperonin Activity | purified chaperonin ATPase assay, HTRF ADP detection, 30 min | activity change, % (no concentration beside the values), hits read low | hit rate 0.3% among 360,000 | AID 651819, 2012; in the data active means activity change below about -30%
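ATPase activity: ADP formed was measured by HTRF Transcreener (665/615 nm ratio) after 30 min at 37 deg C with 10 uM ATP. Compounds screened at one 76 uM concentration against 40 or 20 nM TRiC in Tris pH 7.4/KCl/MgCl2/DTT buffer.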
mIDH1 inhibitor – qHTS for Inhibitors of mutant isocitrate dehydrogenase 1 (IDH1): qHTS; Isocitrate dehydrogenase [NADP] cytoplasmic (Homo sapiens), O75874; hit rate 0.093% among 390,000; Potency, µM (series often up to 76.6 µM), usual class: inhibitors; IDH1-R132H enzyme, NADPH consumption, diaphorase/resazurin fluorescence; further: nearly all actives have a fitted effect of over 65% in size
Target sequence (O75874 whole entry R132H, stated change not applied): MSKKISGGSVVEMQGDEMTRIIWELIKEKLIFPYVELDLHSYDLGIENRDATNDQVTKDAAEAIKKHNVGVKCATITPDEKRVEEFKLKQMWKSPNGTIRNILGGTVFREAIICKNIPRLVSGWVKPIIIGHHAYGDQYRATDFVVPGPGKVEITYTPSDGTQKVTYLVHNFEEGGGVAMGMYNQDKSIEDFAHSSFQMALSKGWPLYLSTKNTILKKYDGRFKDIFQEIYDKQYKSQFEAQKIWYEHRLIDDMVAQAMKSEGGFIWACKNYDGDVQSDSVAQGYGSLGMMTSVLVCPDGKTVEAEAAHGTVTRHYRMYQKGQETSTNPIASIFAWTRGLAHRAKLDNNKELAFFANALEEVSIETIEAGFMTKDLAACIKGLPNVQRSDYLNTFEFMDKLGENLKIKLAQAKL
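IDH1-R132H (0.5 ug/mL) preincubated 30 min with compound, then NADPH (0.016 mM) and alpha-KG (2 mM) added; 80 min at RT, pH 7.5. Remaining NADPH coupled via diaphorase/resazurin to fluorescence (540/590 nm); concentration-response curves normalized to no-enzyme control.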
Glioma ERSR ind – qHTS for Inducers of the Endoplasmic Reticulum Stress Response (ERSR) in Human Glioma: qHTS; AID 602332, 2012; U87-MG GRP78 promoter luciferase reporter, 16 h; Potency, µM, hits mostly activators; hit rate 0.02% among 420,000; further: series mostly up to about 76 µM; nearly all actives have a fitted effect of over 35% in size
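Stably transfected U87-MG glioma cells carrying a GRP78-based luciferase sensor; 16 h compound incubation. Luminescence end-point read 10 min after Bright-Glo addition at room temperature.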
Akt phos inh – HTS Assay for Inhibitors of Akt Phophorylation: Primary Screen. activity change, % for hits at 50 µM. AID 651550, 2012. hit rate 0.32% among 360,000. Neuro2A IGF-stimulated pAkt S473 HTRF, 20 min; hits give low values; in the data active means activity change below about -80%; inconclusive means mostly about -51% to -80%
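Neuro2A cells (4,500/well, DMEM with 0.5% FBS) were treated with compound at a single 50 µM final concentration, stimulated with 6 nM IGF for 20 min at 37 °C, and lysed. Phospho-Akt Ser473 was read by HTRF as 665/615 ratio ×10^4.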
Mm-Cpn inhibitor – Inhibitors of TCP-1 ring complex (TRiC) of Methanococcus maripaludis (MmCpn): qHTS. Chaperonin Mm-Cpn (Methanococcus maripaludis). purified Mm-Cpn ATPase, ADP Transcreener TR-FRET. Potency, µM (series often up to 76.9 µM), most hits filed as inhibitors. hit rate 0.031% among 330,000; further: nearly all actives have a fitted effect of over 80% in size
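Reaction buffer contained 30 mM Tris pH 7.4, 100 mM KCl, 5 mM MgCl2 and 1 mM DTT. Mm-CPN (25 nM final) hydrolysed 10 uM ATP over 30 min at 37°C; ADP was read by HTRF.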
IDH1 autofl – qHTS for Inhibitors of mutant isocitrate dehydrogenase 1 (IDH1): Cherrypicks Autofluorescence Interference; 750 tested, under 10 active; Resorufin detection reagent fluorescence interference, cell-free; shares compounds with mIDH1 inhibitor; inhibition of signal, % at 51.2 µM
WT IDH1 inh – qHTS for Inhibitors of mutant isocitrate dehydrogenase 1 (IDH1): Cherrypicks in WT IDH1; WT IDH1 enzyme, NADPH diaphorase/resazurin fluorescence; shares compounds with mIDH1 inhibitor; hit rate 9% among 750; Potency, µM (series often up to 115 µM), usual class: inhibitors; further: nearly all actives have a fitted effect of over 55% in size
Target sequence (O75874 whole entry, looked up): as the sequence (O75874 whole entry R132H, stated change not applied) above, with H132R counted along it
IDH1 R132H conf – qHTS for Inhibitors of mutant isocitrate dehydrogenase 1 (IDH1): Confirmation of Cherrypicks; IDH1 R132H enzyme, NADPH diaphorase/resazurin fluorescence; Potency, µM (highest dose often 76.6 µM), actives largely listed as inhibitors; shares compounds with mIDH1 inhibitor; hit rate 83% among 750; further: nearly all actives have a fitted effect of over 50% in size
A number is an active result; 0 = inactive; ? = inconclusive; - = no result shown. Unless noted, the call rests on the fitted dose curve; in most records, active means well fitted curve in the direction sought with a large enough effect; inconclusive means small, poorly fitted or top-dose-only effect, or another doubt; inactive means no such curve, though single readings can be large; an effect the other way counts as inactive or inconclusive.

SMILES	GLS inh	CCT modulator	mIDH1 inhibitor	Glioma ERSR ind	Akt phos inh	Mm-Cpn inhibitor	IDH1 autofl	WT IDH1 inh	IDH1 R132H conf
CCOC(=O)C1=C(O)/C(=C/c2ccc(OCC(=O)O)c(OCC)c2)SC1=Nc1ccc(OC)cc1	0	0	46.5µM	0	0	0	0	50.1µM	?
Cc1ccc(F)cc1CNC(=O)c1sc2ncnc(NCC3CCCO3)c2c1C (configuration not stated)	-	-	-	0	-	-	-	-	-
O=C(NC1CCCC1)C(c1ccco1)N(C(=O)c1ccco1)c1ccccc1 (configuration not stated)	0	0	?	0	0	0	0	0	40µM
Cc1cnc(SCc2ccccn2)nc1C1CCCN(C(=O)c2ccc3c(c2)OCCO3)C1 (configuration not stated)	-	-	-	0	-	-	-	-	-
O=S(=O)(Nc1ccc(S(=O)(=O)Nc2nccs2)cc1)c1ccc(Br)cc1	0	0	?	0	0	0	0	0	40µM
CN1CCN(S(=O)(=O)c2ccc(N(C)CC(=O)Nc3ccc(F)cc3)nc2)CC1	-	-	-	-	-	0	-	-	-
Cc1ncc2c(c1CNC(=O)c1cncs1)CCN(C(=O)c1ccsc1)C2	-	-	-	0	-	-	-	-	-
COCCN=C1NN=C(c2ccc(NC(C)=O)cc2)CS1	0	0	?	0	0	0	-	-	-
O=C1c2[nH]nc(-c3ccccc3O)c2C(c2ccc(F)cc2)N1Cc1ccco1 (configuration not stated)	0	0	?	0	0	0	0	0	40µM
O=c1c2ccccc2nc2n1CCCCC2	0	0	0	0	0	0	-	-	-
COc1ccc(-c2cnc3c(NC(C)=O)cc(-c4cccc(C(=O)NCCN(C)C)c4)cn23)cc1OC	0	0	-	0	0	-	-	-	-
Cc1ccc(C(=O)Oc2ccc(-c3nccc(-c4ccccn4)n3)cc2)cc1	0	0	0	0	0	0	-	-	-
CCOC(=O)N1CC=C2C(C#N)=C(N)C(C#N)(C#N)[C@H](c3cccs3)C2C1 (some centres not stated)	0	0	0	0	0	0	-	-	-
COc1cc2c(O)c3c(c(-c4ccc5c(c4)OCO5)c2cc1OC)C(=O)OC3	0	0	?	0	0	0	0	?	25.1µM
COc1nc(-c2ccccc2)ccc1-c1noc(-c2cccnc2)n1	0	0	0	0	0	0	-	-	-
Cc1cc(C)c(O)c(-c2n[nH]c3c2C(c2cccc(O)c2)N(Cc2ccco2)C3=O)c1 (configuration not stated)	0	0	16µM	0	0	0	0	50µM	22µM
CCCc1cc(N2CCN(C(=O)c3ccco3)CC2)n2c(nc3ccccc32)c1C#N	0	0	?	0	0	0	0	?	39.8µM
S=C1NCN(Cc2ccccc2)CN1	0	0	0	0	0	0	-	-	-
CC(C)=CCc1c(O)cc(O)c2c(=O)c3c(CC=C(C)C)c(O)ccc3oc12	0	0	44.7µM	0	0	-	0	0	39.8µM
Fc1ccc(Nc2nc(NCc3ccco3)c3ccccc3n2)cc1	0	0	?	0	0	0	0	0	28µM
CC(=O)c1ccc(NS(=O)(=O)c2cccc(S(=O)(=O)c3ccc(Cl)cc3)c2)cc1	0	-	?	0	-	-	0	0	45µM
Cc1cc(-n2c(=S)sc3c(=O)n(-c4ccc(F)cc4)c(SCC(=O)O)nc32)ccc1Cl	0	0	26µM	0	0	0	0	?	7.9µM
CC(C)c1ccc(/C=N/Nc2cc(N3CCOCC3)nc(N3CCOCC3)n2)cc1	0	0	0	0	0	0	-	-	-
CCc1ccc(Sc2cc(C(=O)NC(C)CC)c3ccccc3n2)cc1 (configuration not stated)	0	-	?	0	-	-	0	0	?
COc1cccc(C2C(C(=O)c3ccco3)=C(O)C(=O)N2CCN(C)C)c1OC (configuration not stated)	0	0	0	0	0	0	-	-	-
SMILES	GLS inh	CCT modulator	mIDH1 inhibitor	Glioma ERSR ind	Akt phos inh	Mm-Cpn inhibitor	IDH1 autofl	WT IDH1 inh	IDH1 R132H conf
Cc1ccc(N2C(=O)CC(Sc3ncccc3C(=O)O)C2=O)cc1 (configuration not stated)	0	0	0	0	0	0	-	-	-
Cc1ccc(C2c3c(-c4cc(C)ccc4O)n[nH]c3C(=O)N2Cc2ccco2)cc1 (configuration not stated)	0	-	35µM	0	-	-	0	0	45µM
Oc1ccc(N=Nc2cccc(Cl)c2)cc1C=Nc1ccc(N2CCOCC2)cc1	?	0	0	0	0	0	-	-	-
CC(C)(CO)NC(=O)c1cnn(-c2nccc(-c3ccc4c(c3)OCO4)n2)c1C1CC1	-	-	-	0	-	-	-	-	-
CC1=NOC(=O)/C1=C\c1ccc(-c2ccc(Br)cc2)o1	0	0	21µM	0	0	0	0	?	22µM
COc1cc(C2c3c(-c4cc(C)ccc4O)n[nH]c3C(=O)N2CCCO)ccc1OCCC(C)C (configuration not stated)	0	-	39.8µM	0	-	-	0	0	25.1µM
CC(=O)N1CCc2c(sc3c2c(=O)n(-c2ccccc2Cl)c(=O)n3Cc2cccc(C)c2)C1	0	-	32µM	0	-	-	0	20µM	16µM
CCC1(C2CCN(C(=O)c3cc(C)cc(C)c3)CC2)NC(=O)N(CCc2scnc2C)C1=O (configuration not stated)	-	-	-	0	-	-	-	-	-
COc1ccc(-c2coc3cc(OC(C)=O)ccc3c2=S)cc1	0	0	46µM	0	0	-	0	0	?
